Results filed as inconclusive are left out. The source made the active and inactive calls. Rule for the calls: active = hit-call score of the fitted dose curve at least 0.9, where 1 is the maximum; inconclusive = response in the unintended direction; inactive = score below 0.9.

Here are results for 37 molecules from PubChem BioAssay (EPA / NIEHS).

A short description of the test: ACEA_ER_80hr: ACEA Biosciences xCELLigence Real-Time Cell Analysis on Estrogen Receptor Agonism for Proliferation (AID 2282667). To be noted: T47D proliferation, impedance (xCELLigence), 80 h. In outline: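 T47D human breast cells were seeded on electrode plates, monitored overnight, then exposed continuously to compounds in eight-point 1:4 dilutions from 100 uM (max 0.5% DMSO). Impedance-based growth was read at 80 h, fitted upward relative to DMSO.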
As for `CC1COC(=O)O1` (configuration not stated), the call was inactive.

As usually defined, the AC50 is the midpoint of the concentration-response curve, whichever way the signal moves. Consider `c1ccc(-c2nn[nH]n2)cc1`, for which the AC50 is 0.0261 µM (active).

With `CCNC(=S)NCC`, the molecule was classed as inactive.

For `CN(C)c1ccc(C=O)cc1`, the outcome was inactive. Consider `CCCCCCCOC(C)=O`, for which the result was inactive. Regarding `O=S(=O)(O)CCCN1CCOCC1`, the outcome was inactive.

For the molecule `c1ccc(Cc2ccccc2)cc1`, the result was inactive. Regarding `COC(=O)c1cccc(C(=O)OC)c1`, the outcome was inactive. Turning to `CCCc1ccc(O)cc1`, the AC50 is 50 µM (active). In the case of `O=C(O)C1=NN(c2ccc(S(=O)(=O)O)cc2)C(=O)C1`, the call was inactive. For `C=C(C)C(=O)OCCOCCOC(=O)C(=C)C`, the molecule was called inactive.

As to `CC(=O)c1ccc(C)cc1`, the call was inactive. Still for that read-out and setting: with `O=C1OCc2ccccc21` the entry was “inactive”; with `CCCCC1CCCCC(=O)O1` (configuration not stated), “inactive”.

Regarding `C=C(C)CCCC(C)CCO` (configuration not stated), the molecule was called inactive.

Take `c1ccc2c(c1)-c1ccc3ccc4cccc5cc-2c1c3c45`: the call was inactive. As for `C=C(C)C(=O)OCCC[Si](OC)(OC)OC`, the result was inactive.

Turning to `NCCN1CCNCC1`, the concentration at half-maximal activity (AC50) is 10.8 µM (active). For the molecule `C=C(C)C(=O)OCCC(C)OC(=O)C(=C)C` (configuration not stated), the molecule was called inactive.

As to `CCC(=O)OCC=Cc1ccccc1`, the AC50 is 10.5 µM (active). As to `CC(=O)Oc1c(C)c(C)c2c(c1C)CC[C@@](C)(CCC[C@H](C)CCC[C@H](C)CCCC(C)C)O2`, the call was inactive. With `C=CCS(=O)(=O)O`, the molecule was called inactive. The same measure, in the same setting: with `CC1=CC(O)CC(C)(C)C1` (configuration not stated) the entry was “inactive”; with `CC(=O)Nc1cc(S(=O)(=O)O)cc2cc(S(=O)(=O)O)c(N=Nc3ccccc3)c(O)c12`, “inactive”; with `CCCOC(=O)CC`, “inactive”.

`CCOc1ccc(NC(C)=O)cc1`: the outcome was inactive.

`CCCCC(CC)COC(=O)COc1ccc(Cl)cc1C` (configuration not stated): the result was inactive.

In the case of `C=CC(=O)OCC(CO)(COC(=O)C=C)COC(=O)C=C`, the molecule was called inactive.

For `CCCCOC(=O)C(C)OC(=O)CCC` (configuration not stated), the outcome was inactive. In the case of `CCCCCCCCCCCCOCCOS(=O)(=O)O`, the AC50 is 1.98 µM (active). Regarding `CCC(=O)OC(C)(C)C1CC=C(C)CC1` (configuration not stated), the outcome was inactive. In the case of `C=CC(O)CCCCC` (configuration not stated), the molecule was called inactive. Turning to `Cc1cccc(C)c1`, the molecule was classed as inactive.

Turning to `Nc1ccn([C@H]2CC[C@@H](CO)O2)c(=O)n1`, the molecule was classed as inactive. The same measure, in the same setting: with `CCO[Si](CC)(OCC)OCC` the entry was “inactive”; with `C=COCC1CCC(COC=C)CC1` (configuration not stated), “inactive”; with `NNC(=O)OCc1ccccc1`, “inactive”.
